Sampled rows, rich in hits. Any-hit rate of the full collection: about 2.6%.
EBV LMP1 NFkB: EBV LMP1-driven NF-kappaB luciferase reporter inhibitors, primary screen, cell-based, luminescence, single point. LMP1-induced NF-kappaB luciferase reporter cells. AID 504558, 2011. 350,000 compounds, 0.69% hits. inhibition, % at 12.5 µM; in the data active means inhibition above about 41%; inconclusive means no clear call, values can overlap the other calls;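 further: 0% = neutral control wells and 100% = reference inhibitor control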
EWS-Fli inh: EWS/Fli-driven NR0B1 reporter inhibitors, primary screen, A673 cells, NR0B1 luciferase, luminescence, MLPCN library. viability-normalised. inhibition, % at 12.6 µM. 350,000 compounds, 0.67% hits. AID 651661, 2012;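 active means mean inhibition of at least 50% after viability correction, with every replicate also passing that limit; inconclusive means mean reaches 50% but only one of two replicates passes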;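 further: firefly luciferase signal divided by Alamar Blue viability fluorescence both relative to DMSO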
TROY signal inh: inhibitors of TROY-driven NF-kB signaling, primary screen, Q293 LMP1-TROYcd cells, NF-kB luciferase, uHTS; Q293 LMP1-TROYcd NF-kB luciferase reporter, 4 h; inhibition, % at 10 µM; 360,000 compounds, 0.98% hits; AID 1347056, 2019;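 active means compounds whose plate-normalised and pattern-corrected inhibition of the luciferase reporter signal at the single screening dose is 50% or more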
LGR2 inh: inhibitors of bursicon-induced LGR2 CRE-luciferase signal, primary screen, cell-based, HEK293, CRE-luciferase reporter, bursicon stimulation; Drosophila bursicon receptor LGR2 (rickets); bursicon-stimulated, 4 h; inhibition, % at 9.99 µM; 380,000 compounds, 0.35% hits; AID 720647, 2013;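 active means drop in luminescence signal, shown as inhibition above about 50% in the replicate tests, limit read from the data, passing the limit was not always enough; inconclusive means probably only some replicates passing the limit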;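 further: agonist challenge used bursicon conditioned medium at about half maximal strength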
TWEAK-Fn14 inh: inhibitors of TWEAK-Fn14 signaling, primary screen, luciferase reporter cells, uHTS. inhibition, % at 10 µM. AID 1159606, 2016. 360,000 compounds, 2% hits. TWEAK-stimulated Fn14 reporter cells, luciferase luminescence, 8 h; in the data active means inhibition above about 50%
* = called active by the depositor; ? = inconclusive; . = not tested or not shown; ! = a repeat was not active.

SMILES	EBV LMP1 NFkB	EWS-Fli inh	TROY signal inh	LGR2 inh	TWEAK-Fn14 inh
COc1ccccc1C(=O)NCCOc1ccc(C(C)(C)C)cc1	-9	8	11	0	-4
CN(C)CCN(C(=O)c1cc(Cl)sc1Cl)c1nc2ccc(F)cc2s1	-13	-19	-28	-23	-35
O=C(CCN1C(=O)/C(=C/c2ccccc2Cl)SC1=S)NNC(=O)c1ccccc1O	-6	0	-1	14	-26
Cc1nnnn1/C(=C\c1ccccc1)C(=O)OCC(=O)Nc1cccc(S(=O)(=O)N(C)C)c1	-25	10	26	29	72*
CO[C@H]1CN(C)C(=O)c2cc(NC(=O)c3ccccc3F)ccc2OC[C@@H](C)N(C(=O)c2ccccc2F)C[C@H]1C	.	-9	.	2	.
CC(Sc1cnc2ccccc2n1)C(=O)O (configuration not stated)	-12	.	-10	.	3
Cc1ccc(N/C=C/C(=O)c2ccc(C)cc2)cc1	-39	.	-2	.	2
CCC(=O)Nc1cccc(C(=O)/C=C/c2ccccc2)c1	-8	.	8	.	65*
COc1cccc(OC)c1C(=O)NCCSC1CCCCC1	59*	5	-1	11	-1
CC(=O)[C@H]1CC[C@H]2[C@@H]3CC=C4C[C@@H](OS(=O)(=O)O)CC[C@]4(C)[C@H]3CC[C@]12C	0	2	4	7	-7
CN(C)C(=O)c1ccc(-c2ccc([C@@H]3[C@@H](CO)N(C(=O)C4CCOCC4)[C@H]3C#N)cc2)cc1	.	-4	.	-4	.
COc1ccc(N2CCN(C(=O)c3ccc4c(=O)n(CCc5ccc(OC)c(OC)c5)c(=O)[nH]c4c3)CC2)cc1	-9	10	13	3	59*
CC(=O)c1cccc(NC(=O)/C=C/c2ccc([N+](=O)[O-])s2)c1	-90	48	31	15	84*
COc1ccc(/C=N/Nc2ncnc(Cl)c2N)cc1OC	-9	-14	1	-6	2
C[C@H]1CN([C@@H](C)CO)C(=O)CCCn2cc(nn2)CO[C@H]1CN(C)C(=O)C1CCCCC1	.	-1	.	11	.
C[C@@H]1CCCCO[C@H](CN(C)Cc2ccccc2)[C@@H](C)CN([C@H](C)CO)C(=O)c2cc(NS(=O)(=O)c3cn(C)cn3)ccc2O1	.	-9	.	1	.
CCOc1ccc2nc(C)cc(Nc3cccc([N+](=O)[O-])c3)c2c1	-34	72*	-22	.	-15
Cc1ccc(S(=O)(=O)Nc2ccc(Br)cc2C(NCC(=O)O)c2ccccc2)cc1 (configuration not stated)	0	.	0	-1	12
Cc1c(/C(O)=C2/C(=O)C(=O)N(CCN3CCOCC3)C2c2ccccn2)cnn1-c1ccccc1 (configuration not stated)	55*	13	85*	80*	92*
OCCN(CCO)CC(O)COCCC12CC3CC(CC(C3)C1)C2 (configuration not stated)	73*	.	11	.	-13
COc1ccc(Nc2nccc(-c3ccc(C#N)cc3)n2)cc1	-20	-20	27	4	21
Cc1ccc(NC(=O)COc2ccccc2C(N)=O)cc1S(=O)(=O)N1CCCCCC1	22	26	44	20	58*
CCSc1nc2ccccc2n1C(=O)/C=C\c1ccc(OC)c(OC)c1	68*	.	36	.	91*
C[C@@H]1CN([C@@H](C)CO)C(=O)c2cc(/C=C/c3ccccc3)cnc2O[C@H]1CN(C)S(=O)(=O)c1ccccc1	.	7	.	15	.
N#Cc1cccc(-c2ccc([C@@H]3[C@@H]4CN(S(=O)(=O)c5ccc(-c6ccccc6)cc5)C[C@H]3N4)cc2)c1	.	74*	.	5	.
SMILES	EBV LMP1 NFkB	EWS-Fli inh	TROY signal inh	LGR2 inh	TWEAK-Fn14 inh
CC1=Nc2ccccc2/C1=C/c1sc(=N)n(-c2nccs2)c1O	29	.	74*	-2	101*
CO[C@@H]1CN(C)C(=O)c2ccc(NC(C)=O)cc2OC[C@H](C)N(Cc2nccs2)C[C@@H]1C	.	0	.	-4	.
Cc1ccc(CNc2ccc3c(c2)ncn3C)cc1	-14	.	25	-21	45
CC(C)NC(=O)N(C)C[C@H]1OCCCC[C@H](C)Oc2ccc(NS(C)(=O)=O)cc2C(=O)N([C@@H](C)CO)C[C@H]1C	.	0	.	4	.
CC(C)(C)C(=O)Cn1ncc(N2CCOCC2)c(Cl)c1=O	11	8	-14	-32	1
O=C(c1cccnc1)N1CCCCN2[C@H](C1)[C@@H](c1ccc(C#Cc3ccccc3)cc1)[C@@H]2CO	.	-8	.	.	.
O=C(NCc1ccccc1)c1cccc2c(-c3ccc(F)c(F)c3)coc12	.	.	-20	.	-5
OCCN(CCO)CC(O)COc1ccc(C23CC4CC(CC(C4)C2)C3)cc1 (configuration not stated)	42*	.	47	-7	77*
COc1ccc(C(=O)O/N=C(\N)c2ccccc2)c(OC)c1	34	71*	77*	82*	86*
CCC(=O)N(C)C[C@@H]1Oc2ncc(/C=C/c3ccccc3)cc2C(=O)N([C@H](C)CO)C[C@@H]1C	.	-14	.	5	.
Cc1nnc(N/N=C/c2ccc([N+](=O)[O-])cc2)n1N	1	3	55*	1	-12
Cc1ccc2nc(-c3ccc(NC(=S)NC(=O)C(C)C)cc3)sc2c1	-48	-84	-21	.	-10
CCC(=O)N(C)C[C@H]1Oc2cc(-c3cccc(C#N)c3)ccc2S(=O)(=O)N([C@H](C)CO)C[C@@H]1C	.	3	.	-1	.
CN(C)c1ccc(/C=N/N=C2/NC(=O)/C(=C/c3ccc([N+](=O)[O-])cc3)S2)cc1	37	.	33	.	60*
Cc1ccc(S(=O)(=O)c2ccc([N+](=O)[O-])cn2)cc1	60*	61*	59*	65*	68*
CC1CCN(C(=O)c2cc3c(ccc4ccccc43)o2)CC1	-4	.	41	?	61*
OC[C@H]1O[C@@H](c2nc3ccc(-c4nc(-c5ccc(Br)cc5)no4)cc3[nH]2)C[C@@H]1O	.	-110	46	-38	63*
CCN1CCN(Cc2ccc(NC(=O)c3cccc(-c4ccc5nc(NC(=O)C6CC6)sc5n4)c3)cc2C(F)(F)F)CC1	.	37	.	76*	.
Cc1ccccc1-c1ccc(C2[C@@H]3CN(C(=O)Cc4ccccc4)C[C@H]2N3)cc1 (some centres not stated)	.	56*!	.	14	.
COc1ccccc1C1=NOC(COc2ccc3c(C)cc(=O)oc3c2)C1 (configuration not stated)	12	53*	9	.	-8
CC(C)Cc1ccc(C(=O)NCCOc2ccccc2)o1	11	-43	18	23	51*
CCNC(=O)C[C@H]1C=C[C@@H](NC(=O)NC2CCCCC2)[C@@H](CO)O1	.	1	.	14	.

Bioassay records from PubChem BioAssay.
